From PubChem BioAssay (EPA / NIEHS) come the findings set out here.

The structures appear in SMILES notation. Active and inactive are the calls of the source. The calls were made as follows: active = hit-call score of the fitted dose curve at least 0.9, where 1 is the maximum; inactive = score below 0.9.

Read-out in this assay: Glutathione S-transferase M3 (GSTM3), GSTM3 (gene 2947)
The experiment in a line: LTEA_HepaRG_GSTM3: Life Technologies and Expression Analysis (LTEA) Assay for Glutathione S-transferase M3 (GSTM3) using HepaRG (AID 2283501). The following applies: mRNA level, 48 h; actives raise or lower the signal. The protocol:
LTEA_HepaRG is a cell based, multiplexed-readout assay that uses HepaRG, a human liver cell line, with measurements taken at 48 hours after chemical dosing on a 96-well plate.LTEA_HepaRG_GSTM3 is one of 102 assay component(s) measured in the LTEA HepaRG cell culture assay. It is a marker of Oxidative Stress.Data from the assay component LTEA_HepaRG_GSTM3 was analyzed into 1 endpoint. This assay endpoint, LTEA_HepaRG_GSTM3, was analyzed with bidirectional fitting relative to DMSO as the negative control and baseline of activity. Using a type of inducible reporter, measures of mRNA induction for gain or loss-of-signal activity can be used to understand regulation of transcription factor activity. To generalize the intended target to other relatable targets, this assay endpoint is annotated to the transferase intended target family, where the subfamily is alkyl and aryl transferase.
A total of 1060 chemcials from the ToxCast library were tested in eight-point concentration-response experiments. Cell culture and cytotoxicity assays were conducted at Thermo Fisher Scientific's Custom Services facility (Madison, WI). A single lot of human HepaRG cells (Thermo Fisher Scientific, Frederick, MD) was used for the cell culture experiments. 96-well format collagen type I coated plates of human HepaRG cells were prepared using established methods. Briefly, cryopreserved HepaRG cells were thawed, plated at a density of approximately 100,000 cells/well in HepaRG Thaw, Plate, and General Purpose media (HPRG770, Thermo Fisher Scientific), and incubated for 48 hours. 0.5% DMSO was selected as vehicle control to balance the requisite need of DMSO in HepaRG cultures to maintain differentiation (for example, baseline metabolism, proportions of hepatocytes vs. cholangiocytes), while enabling further hepatic receptor pathway activation (for example, PXR and CAR) in response to chemical exposure. 48 hours after plating, the culture medium was replaced with HepaRG Serum-Free Incudtion Media. Cells were exposed to each test chemical in duplicate and maintained in CO2 incubators for another 48 hours. Chemical plates were thawed to room temperature and 200x concentrations of treatment groups were prepared. 8-point conentration-reponse curves were made with the highest exposure at 100 uM, followed by half-log dilutions, all in 0.5% DMSO. Each test plate contained variouse controls, induction positive controls (1mM phenobarbital), cytotoxicity positive controls ([…] aflatoxin B1), vehicle controls (0.5% DMSO), and total lysis controls (0.5% DMSO). Cell morphology images were taken using an Essen IncuCyte FLR automated microscope, with six 96-well plates imaged in about 24 minutes. Images were captured and exported and JPEG files. Spent culture media was transfered to black-well plates for the LDH assay, and remaining media was sorted at -80 C for later use. Cells were treated with RLT buffer and frozen until shipped for gene expression analysis. Total RNA was isolated from the cell suspension in 75 uL of Buffer RLT (Qiagen, Germantown, MD 20874) by Quintiles/Expression Analysis (Durham, NC) using a custom isolation procedure. Total RNA from each plate well was transferred to a preamplification plate. Fluidigm's 96.96 Dynamic ArrayTM (Fluidigm, Amsterdam, the Netherlands) technology was used for gene expression analyses by quantitative reverse transcription polymerase chain reaction (qRT-PCR, performed by Quintiles/Expression Analysis, Durham, NC)89. Standard TaqManTM Assays (Applied Biosystems/ThermoFisher Scientific, Foster City, CA) were used to assess the expression of 93 genes selected based on their selectivity and sensitivity to important hepatic receptors known to be modulated by environmental chemicals; importance in human hepatocyte functionality; and hepatotoxicity. […]
The term AC50 denotes the concentration at which the activity in the assay is half-maximal. Consider `CCCCN1C(=O)[C@@H]([C@H](O)C2CCCCC2)NC(=O)C12CCN(Cc1ccc(Oc3ccc(C(=O)O)cc3)cc1)CC2`, for which the AC50 is 4.76 µM (active).
`CCOc1ccc2[nH]cc(C(=O)NCc3ccccc3)c(=O)c2n1`: the result was inactive.
Still for that read-out and setting: in the case of `CCCCCCCC1CCC(=O)O1` (stereo not given) it was “inactive”.
Still for that read-out and setting: in the case of `O=C(O)c1ccc2c(c1)nc(C(=O)NC1CCN(C3CC3)CC1)n2Cc1cc(-c2ccc(Cl)s2)on1` it was “inactive”; in that of `CC(C)CC(C)O` (stereo not given), “inactive”.
Same read-out and setting: in the case of `O=c1[nH]cnc2c1ncn2[C@H]1CC[C@@H](CO)O1` it was “inactive”.
For `CC(C)C(=O)Nc1ccc([N+](=O)[O-])c(C(F)(F)F)c1`, the AC50 was 50 µM (active).
Take `NC(=O)NN=Cc1ccc([N+](=O)[O-])o1`: the outcome was inactive.
Same read-out and setting: in the case of `C[C@@H](Oc1ccc(CNC(=O)c2cccnc2Oc2ccc3c(c2)OCO3)c(F)c1)C(=O)O` it was “inactive”; in that of `CCCCCCCCN(C)C`, “inactive”; in that of `CCCCCOC(C)=O`, “inactive”.
Same read-out and setting: in the case of `OC[C@H]1O[C@@](CO)(O[C@H]2O[C@H](CO)[C@@H](O)[C@H](O)[C@H]2O)[C@@H](O)[C@@H]1O` it was “inactive”.
The same measure, in the same setting: in the case of `OC(Cn1cncn1)(Cn1cncn1)c1ccc(F)cc1F` it was “inactive”; in that of `COc1cc(C(C)C)c2c(c1)S(=O)(=O)N(COc1cc(=O)n3cccc(OCCN4CCCCC4)c3n1)C2=O`, “inactive”; in that of `O=C(O)c1cccc(C(=O)O)c1`, “inactive”.
`CC1(C)C(=O)N(Cl)C(=O)N1Cl`: the call was inactive.
The same measure, in the same setting: in the case of `CCOC(N)=O` it was “inactive”; in that of `OC(CCl)CCl`, “inactive”.
On the same count and under the same terms, in the case of `NC(=O)N1c2ccccc2C=Cc2ccccc21` it was “inactive”; in that of `C=CCc1cc(S(=O)(=O)c2ccc(O)c(CC=C)c2)ccc1O`, “inactive”; in that of `Cn1cc[nH]c1=S`, “inactive”.
In the case of `NC(N)=O`, the compound was called inactive.
The same measure, in the same setting: in the case of `CCCCCCCCCCCCCCCCOS(=O)(=O)O` it was “inactive”; in that of `CCCCCCCC/C=C\CCCCCCCC(=O)OC[C@@H](O)[C@H]1OC[C@H](O)[C@H]1O`, “inactive”.
As for `c1ccc2ncccc2c1`, the call was inactive.
On to `C[C@]12C=CC(=O)C=C1CC[C@H]1[C@@H]3C[C@@H](O)[C@](O)(C(=O)CO)[C@@]3(C)C[C@H](O)[C@@]12F`, for which the result was inactive.
Same read-out and setting: in the case of `CCc1ccc(O)c(C(C)(C)C)c1` it was “inactive”.
On the same count and under the same terms, in the case of `COCc1nnc(-c2ccc[n+]([O-])c2)n1-c1c(Cl)c(Cl)cc2[nH]c(=O)c(=O)[nH]c12` it was “inactive”.
Consider `Cc1ncc([C@@H](CCCCCCc2ccc3c(n2)NCCC3)CC(=O)O)cn1`, for which the call was inactive.
The same measure, in the same setting: in the case of `CC[C@H](C)C(=O)O[C@H]1C[C@H](O)C=C2C=C[C@H](C)[C@H](CC[C@@H](O)C[C@@H](O)CC(=O)O)[C@H]21` it was “inactive”.
Still for that read-out and setting: in the case of `CCN(CC)C(=S)SSC(=S)N(CC)CC` it was “inactive”; in that of `Cn1c(=O)c2[nH]cnc2n(C)c1=O`, “inactive”.
On the same count and under the same terms, in the case of `CCCCCCCCCC` it was “inactive”; in that of `CC(C)c1nnc2ccc(-c3ocnc3-c3cc(F)ccc3F)cn12`, “inactive”; in that of `O=C1CN(N=Cc2ccc([N+](=O)[O-])o2)C(=O)N1`, “inactive”.
Turning to `c1ccc2cc3ccccc3cc2c1`, the result was inactive.
The same measure, in the same setting: in the case of `OCCNCCO` it was “inactive”; in that of `O=C(O)c1cccc(C[C@@H]2COc3ccc(OCc4nc5cc(F)ccc5s4)cc3[C@@H]2O)c1`, “inactive”.
Still for that read-out and setting: in the case of `CNC(C)=O` it was “inactive”; in that of `CCCCOC(=O)c1ccccc1`, “inactive”.
